Bioassay records from PubChem BioAssay.
Many of the other results were omitted from the sample, so hits are more common in it than they were.
Pf Dd2 inh: blocks in vitro growth of P. falciparum Dd2; actives 4.3% (n = 120,000); AID 1347417; P. falciparum Dd2 growth, SYBR Green, 72 h; Potency, µM (series often up to 28.9 µM), for the others: at the highest dose activity, negative = inhibition, usual class: inhibitors; active = well fitted inhibition curve with a large enough effect;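 also: plate controls were DMSO vehicle for no effect and reference drug for full effect; nearly all actives have a fitted effect of over 65% in size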
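Infected erythrocytes (Dd2, 0.3% parasitemia, 2.5% hematocrit final) are added to compound in RPMI-1640/Albumax II medium, grown 72 h at 37C in low oxygen, then lysed with saponin/Triton-X containing SYBR Green and read by fluorescence.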
* marks the source's active call; other numbers are inactive results; i = inactive; [ ] = dose if it differs, or a comment. Potency is read from the fitted curve at half-maximal effect.

SMILES	Pf Dd2 inh
O=C1C(c2ccc(C(F)(F)F)cc2)=C(Nc2ccc(Cl)cc2)c2ccccc21	0.891µM*
Nc1c(-c2nc(-c3ccc(Cl)cc3)no2)nnn1-c1ccc(C(F)(F)F)c(Cl)c1	10.2%
Cc1ccc(C(=O)N2CCC(Cn3c(C)cnc3C3CCC3)CC2)cn1	-7.7%
COCCC(=O)N1CCC2(CC1)C(=O)Nc1cc(OCc3ccccc3)c(OC)cc12	i
COc1ccc(-c2nc3ccc(Cl)cn3c2Nc2ccc(C)cc2)cc1	-13.6%
COCC(=O)N(C1CCOCC1)C1CCN(S(=O)(=O)c2cccnc2)CC1	28.0%
COc1ccc(C(=O)N2Cc3ccccc3CC23CCCN(C(=O)CN)C3)cc1 (stereo not given)	-18.3%
CCOCCn1c(=O)[nH]c2cc(C(=O)N3CCC(OC)CC3)ccc21	2.5%
O=[S+]1([O-])NC2(CCCN(Cc3ccc(F)cc3)C2)CNc2ccccc21 (stereo not given)	i
COc1ccc(Nc2ncncc2-c2nc(-c3ccccc3)no2)cc1F	-26.5%
CCN1c2cc(C(=O)Nc3ccc(OC)c(F)c3)ccc2C(=O)N2CCCCCC21 (stereo not given)	-16.0%
O=C(CCc1cc2n(n1)CCN(C(=O)C1Cc3ccccc3O1)C2)NC1CC1 (stereo not given)	-19.3%
COc1cc(OC)cc(C(=O)N2CCC3(CC2)N(c2ccccc2)C(=O)CS3(=O)=O)c1	-24.8%
COc1ccc(-c2noc(-c3ccc(NC(C)c4ccccc4)c([N+](=O)[O-])c3)n2)cc1OC (stereo not given)	1.9%
Cc1cc(Cn2cc3c4c(cccc42)[C@H](CC(C)C)N[C@H](C(=O)NCc2nccs2)C3)no1	-7.1%
Cc1cccc(CNC(=O)c2ccc3c(c2)N(C)C2CCCN2C3=O)c1 (stereo not given)	10µM*
O=C1NCc2ccccc2CC12CCCCN2Cc1cccc(O)c1 (stereo not given)	-20.2%
COc1ccc(NC(=O)C2(C)CCCc3cnc(N(C)C)nc32)cn1 (stereo not given)	i
COc1ccccc1CC(=O)N1CCC2(CC1)NC(=O)N(Cc1ccccc1)C2=O	12.9%
COc1ccc(C)cc1NC(=O)CN1C(=O)CSc2ccc(S(=O)(=O)N3CCCC3)cc21	19.2%
CNC(=O)c1ccc(CNc2cc(C3CC(O)C3)nc(N)n2)o1 (stereo not given)	-7.8%
O=C(NCc1ccccn1)C1Cn2cccc2C(=O)N1Cc1ccccc1 (stereo not given)	-12.4%
O=C(c1ccccc1)N1CCCC(Cc2nc(C3CCOCC3)no2)C1 (stereo not given)	29.9%
COc1ncc(-c2cc3c(nc2OC)nc(CCc2ccccc2)n3C)cn1	7.94µM*
O=C(NC1CCCCC1)c1ccc2c(c1)N(Cc1ccc(F)cc1)C(=O)c1ccccc1S2(=O)=O	-8.8%
SMILES	Pf Dd2 inh
O=c1cc(-c2ccccn2)oc2c(NCc3ccccc3)nccc12	-14.0%[44.1 µM]
CNC(=O)c1cccc(-c2cnc3[nH]cc(CC(=O)N(C)C)c3c2)c1	-13.8%[44.1 µM]
Cc1cccc(Nc2nn3c(=O)c4cc5c(cc4nc3s2)OCO5)c1	i
Cc1cccc(OC[C@H]2C[C@@H](NC(=O)Nc3ccccc3)[C@H](O)[C@@H]2O)n1	15.7%[44.1 µM]
COc1ccc(S(=O)(=O)NC[C@@H]2C=C(C)[C@H](CC(=O)NCc3ccc(C#N)cc3)C[C@H]2C(C)C)cc1	-3.8%
CCOc1ccc(N2CC(NC(=O)Cc3cccs3)CC2=O)cc1 (stereo not given)	i
COc1ccccc1NC(=O)[C@@H]1COCC(=O)N1Cc1ccc(OC)c(OC)c1	36.5%
COCC(=O)NC[C@H]1O[C@@H](CO)[C@@H](O)[C@H]1N(C)CCc1ccccn1	17.8%[44.1 µM]
COc1cccc(CNC(=O)[C@@H]2C[C@@H](O)CN2C2CCN(C(=O)Cc3ccc(Cl)cc3)CC2)c1	12.6µM*
COc1ccc(/C=C/C(=O)Nc2ccc3nc4c(c(Nc5ccccc5OC)c3c2)CCCC4)cc1	1.26µM*
CCOc1ccc(-n2c(CC)nc3c(cnn3-c3ccc(Cl)cc3)c2=O)cc1	-24.7%
CCOC(=O)C1CCN(C(=O)CC(c2ccc(OC)c(OC)c2)c2c[nH]c3c(CC)cccc23)CC1 (stereo not given)	1.26µM*
O=C(Cc1ccc(F)cc1)NCc1nnc2cc(-c3nc(C4CC4)no3)ccn12	4.47µM*
COc1ccc(-c2cc(-c3c(C)noc3C)c3cncn3c2)cc1	5.01µM*
O=C(c1ccc2c(c1)N(Cc1ccccc1)C(=O)c1ccccc1S2(=O)=O)N1CCN(Cc2ccccc2)CC1	8.91µM*
CCC(C)NC(=O)c1sc2nc(C)c(C(=O)Nc3ccc(C)cc3C)c(-c3ccccc3Cl)c2c1N (stereo not given)	3.16µM*
CSc1nn(CC(=O)Nc2ccc(C)cc2C)c(N)c1S(=O)(=O)c1ccc(Cl)cc1	13.7%
C=CCNC(=O)[C@@H]1Cc2cn(Cc3cc(C)on3)c3cccc(c23)[C@H](CC(C)C)N1	-23.5%[44.1 µM]
Cc1ccc(N2CC(NC(=O)c3ccc(S(=O)(=O)N4CCCC4)cc3)CC2=O)cc1C (stereo not given)	i
Cc1ccccc1CN1Cc2nc(-c3cnn(Cc4ccccc4)c3)ccc2OCC1=O	-39.9%[44.1 µM]
Cc1cc(C)n(CCC(=O)N2CC[C@@H]3CN(S(C)(=O)=O)[C@@H]3C2)n1	20.2%
CN(C)C1CCN(c2ncc(C(C)(C)C(=O)O)c(N3CCOCC3)n2)C1 (stereo not given)	8.1%
O=C(c1ccn(C(F)F)n1)N1CCc2nc(-c3ccc(Cl)cc3)[nH]c2C1	12.6µM*
